# Experimental data published in patent US20260200999, “SYNTHETIC TRANSCRIPTION FACTORS” (ETH ZURICH, published 2026).
# Tests used:
# [1] = target: T1, MTERF1 73-399::RelA 430-551 (Homo sapiens, UniProt Q99551 SEQ:1-327); assay: cell_activity; HEK293 reporter; reduced but not abolished; conditions: tags: RelA 430-551 TAD fusion; dsDNA, one strand shown
# T1 chain: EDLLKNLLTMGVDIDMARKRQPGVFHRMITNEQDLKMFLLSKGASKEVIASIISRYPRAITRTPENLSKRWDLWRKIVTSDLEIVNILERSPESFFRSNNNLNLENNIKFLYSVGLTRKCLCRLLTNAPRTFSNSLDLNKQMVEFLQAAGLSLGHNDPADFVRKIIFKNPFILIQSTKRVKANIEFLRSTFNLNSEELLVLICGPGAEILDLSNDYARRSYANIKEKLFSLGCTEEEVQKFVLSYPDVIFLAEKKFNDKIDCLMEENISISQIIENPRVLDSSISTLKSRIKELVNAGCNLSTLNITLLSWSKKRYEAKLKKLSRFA
# [2] = target: T2, MTERF1 104-399::RelA 430-551 (Homo sapiens, UniProt Q99551 SEQ:1-296); assay: as above; conditions: tags: RelA 430-551 TAD fusion; dsDNA, one strand shown
# T2 chain: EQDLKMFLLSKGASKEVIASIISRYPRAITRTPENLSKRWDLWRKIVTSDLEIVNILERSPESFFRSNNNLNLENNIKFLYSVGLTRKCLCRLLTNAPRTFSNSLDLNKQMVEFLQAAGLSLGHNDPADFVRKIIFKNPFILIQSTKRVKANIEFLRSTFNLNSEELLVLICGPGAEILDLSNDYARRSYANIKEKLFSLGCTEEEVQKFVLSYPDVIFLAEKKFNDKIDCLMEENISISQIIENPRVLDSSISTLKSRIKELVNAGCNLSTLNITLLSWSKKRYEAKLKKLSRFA
sequence,measurement,setting,value
TAAGATGGCAGAGCCCGGTAATTAAGATGGCAGAGCCCGGTAATTAAGATGGCAGAGCCCGGTAATTAAGATGGCAGAGCCCGGTAATTAAGATGGCAGAGCCCGGTAAT,binding signal,[1],~1.5 fold less than MTF
same,binding signal,[2],~1.5 fold less than MTF
